Among all 69,000 compounds or so, about 8,600 (12%) showed an effect of 50% or more. This excerpt belongs to a sample that is enriched for strong results.

From ChEMBL document CHEMBL4513216, “Probing the Open Global Health Chemical Diversity Library for Multistage-Active Starting Points for Next-Generation Antimalarials” (ACS Infect Dis, 2020) come the findings set out here.

This assay has as its system Plasmodium berghei. The experiment in a line: Screen against P. berghei liver stage (PbLuc), transformed with Luciferase, at 10uM. To be noted: tested at 10 uM. It is filed as functional, HepG2.
In the case of `CC(c1cccc(S(N)(=O)=O)c1)N(C)CCOC(C)(C)C` (stereo unspecified), the INHIBITION turned out to be -27.8%. For `Cc1cc(C)cc(N2CCN(Cc3cccc(CCN)c3)CC2=O)c1`, the INHIBITION is listed as 2.18%.

For the molecule `Cn1nc(C2CCN(C(=O)CCN3CCOCC3)CC2)c2cccnc21`, the INHIBITION was 32.8%. For `CC(C)CCN1CCN(C(=O)c2c[nH]c(=O)[nH]2)CC1`, the INHIBITION is recorded as -16.8%. Regarding `Cc1ccc(CN2CCN(Cc3ccc4nonc4c3)CC2=O)cc1`, the INHIBITION is 5.78%. In the case of `CC(=O)NCC1CCN(C(=O)CCOc2ccc(C(C)C)cc2)CC1`, the INHIBITION is reported as -39.35%.

As for `CC(NCc1cnc(C2CCC2)s1)c1cccc(-n2cccn2)c1` (stereo unspecified), the INHIBITION is listed as 75.3%.

As to `CC(C)COC(=O)N1CCCN(C(=O)c2ccnc(N(C)C)c2)CC1`, the INHIBITION is recorded as 33.4%. With `CCn1nnc2c1C(COC)CN(Cc1cccs1)C2` (stereo unspecified), the INHIBITION is reported as -0.113%. Regarding `Cc1ccc(-n2ncc(C(=O)N3CCCC3c3cnn(C)c3)c2C)cc1` (stereo unspecified), the INHIBITION is reported as 2.3%. Take `COc1ccccc1COCC(O)CN1CC(n2cccn2)C1` (stereo unspecified): the INHIBITION is 19.85%. In the case of `Nc1ncnc2nc(C3CCN(C(=O)Cc4ccc(F)cc4)C3)ccc12` (stereo unspecified) it was -19.9%. In the case of `CN(C)C(=O)[C@@H]1CCO[C@@H]2CCN(Cc3ccc4c(c3)OCO4)C[C@@H]21` it was 10.8%; in that of `Cc1nc(C)n(CC2CCCN2CCOc2cccc(F)c2)n1` (stereo unspecified), 37.9%; in that of `COCc1nc2cc(NCc3ccncc3)ccc2o1`, 18.5%. The value for `CCC(=O)c1ccc(Br)cc1NN1c2cc(Br)ccc2C(=O)C1(C)OC` (stereo unspecified) was 70.6%; that for `O=C(Cc1cccs1)N1CCc2nnc(COc3cncnc3)n2CC1` was 47.5%.

As for `Cc1ccc2c(c1)c(C)cc(=O)n2CC(=O)O`, the INHIBITION worked out at 10.775%. Consider `CCc1ccc(-c2cc(C(F)(F)F)nc(N3CCC(N)CC3)n2)cc1`, for which the INHIBITION is reported as 91.4%.

Turning to `CCc1cc(N2CCC3(CCCNC3=O)C2)nc(N2CCOCC2)n1` (stereo unspecified), the INHIBITION worked out at 70.3%. `Fc1cccc(F)c1Cn1c(C2CCNCC2)cc2cccnc21`: the INHIBITION turned out to be 54.9%. Regarding `O=C(O)c1ccccc1-n1cnc(CN2CCCCCC2)c1`, the INHIBITION is reported as 14.6%. Take `Cc1cc(CN2C[C@@H]3COC[C@H](C(=O)N4CCCCO4)[C@@H]3C2)oc1C`: the INHIBITION was 45.1%.

Turning to `COCCN1CC(c2cc(O)nc(NC(C)C)n2)CC1=O` (stereo unspecified), the INHIBITION is recorded as -17.7%. Regarding `Cc1ccc(C(=O)NCCNc2ncccc2C#N)c(=O)[nH]1`, the INHIBITION is -58.7%. Regarding `COc1cccc(CNCC2CCN(CC(C)O)CC2)c1OC` (stereo unspecified), the INHIBITION is 7.85%. With `CC(C(=O)Nc1cccc(N2CCCCC2)c1)n1cncn1` (stereo unspecified), the INHIBITION stood at 70.7%. On to `COc1cccc(CNc2cc(N3CCCC3CO)ncn2)n1` (stereo unspecified), for which the INHIBITION came out at -14.6%. In the case of `Cn1cccc1C(=O)N[C@H]1CN(Cc2ccoc2)[C@@H]2CCCO[C@H]12` it was 34.9%. As to `COc1cc2c(nn1)CCN(Cc1nc(Cc3ccccc3)no1)C2`, the INHIBITION is reported as -112%. In the case of `CCOCC(O)CN1CCN(C(=O)C(C)(C)CC)CC1` (stereo unspecified), the INHIBITION is 24%. With `Fc1cnc(N2CCCC3(CN(Cc4ccncc4)CCO3)C2)nc1` (stereo unspecified), the INHIBITION is listed as 1.71%. As for `CN1CC(=O)N(c2ccccc2)CC12CCN(CC1CCOCC1)C2` (stereo unspecified), the INHIBITION was -11.2%. Regarding `CN(C)CCN1C(=O)CC[C@@H]2[C@H]1CCN2C(=O)c1ccc(C#N)cc1`, the INHIBITION was 70.4%.

`Cc1cccc(Cn2c3c(ccc2=O)CCN(Cc2ccoc2)CC3)n1`: the INHIBITION stood at 8.47%.

In the case of `COc1ccccc1Cc1nnc(SCCS(C)(=O)=O)o1`, the INHIBITION amounted to 53.8%. In the case of `Cc1ccc(OCC(O)CN2CCC(Cn3cc(C)cn3)CC2)cc1` (stereo unspecified), the INHIBITION is on record as 33.3%. The value for `O=C1CCOC[C@]2(CN(Cc3ccccc3)C[C@H]2c2cccnc2)N1` was 20.6%; that for `O=C(c1c[nH]cn1)N1CCC(F)(F)C2(CCN(c3cccc(F)c3)C2)C1` (stereo unspecified) was 21.7%; that for `CCNC(=O)[C@@H]1C[C@H](N)CN1Cc1ccc2cccc(Cl)c2n1` was 35.4%. The value for `Cc1csc2ncnc(N3CCC(Cn4cc(C(C)(C)O)nn4)CC3)c12` was 84.2%; that for `O=C(Cc1nc(-c2ccncc2)n[nH]1)NCCCN1CCOCC1` was 66.3%; that for `Cc1cnc(N2CC[C@@H](N3CCOCC3)[C@@H]2Cc2ccncc2)nc1` was 33.4%.

On to `CCS(=O)(=O)N1CCCC(n2nnn(-c3ccccc3)c2=O)C1` (stereo unspecified), for which the INHIBITION is listed as -8.5455%. Regarding `CCN1CCC(CNC(=O)c2cc(Cl)c[nH]2)CC1`, the INHIBITION is reported as 7.39%. With `CCn1cc(NC(=O)NCc2ccc(CO)c(F)c2)cn1`, the INHIBITION is -59.4%. On to `C[C@@H]1CN(C(=O)c2nc3sccn3c2-c2ncc[nH]2)C[C@H](C)O1`, for which the INHIBITION is listed as 11.3%. Turning to `CC(=O)N1CCC(n2ccc(-c3cnc(N4CCOCC4)nc3)n2)CC1`, the INHIBITION is given as 17.4%.

In the case of `COCCN1CCCn2c(nc(CNC(=O)COC)cc2=O)C1`, the INHIBITION is given as 31.2%. Turning to `Cc1ccccc1C1(CNC(=O)CCN2C(=O)CCC2=O)CC1`, the INHIBITION is listed as 50.3%.

With `COc1cc(N2CCC3(CC2)OCC(=O)NC3C)ncn1` (stereo unspecified), the INHIBITION was 10.6%. Consider `CC(=O)Nc1nc(C(=O)Nc2ccc(N3CCCCC3)nc2)cs1`, for which the INHIBITION came out at 78.1%. Take `Cn1cnnc1SC1CCc2ccccc2NC1=O` (stereo unspecified): the INHIBITION worked out at 34.3%. For the molecule `CC(C)NC(=O)[C@H]1C[C@H]2OCC[C@H]2N(Cc2ccc3ccccc3n2)C1`, the INHIBITION amounted to 61.4%. For `NS(=O)(=O)CCNC(=O)c1ccc(-c2ccc(F)cc2)cc1F`, the INHIBITION stood at -33.2%. In the case of `Cn1c(=O)oc2cc(Nc3nccnc3C#N)ccc21` it was 36.5%. For the molecule `CCCN1CCN(C(=O)c2cnc(C)nc2)[C@H]2CS(=O)(=O)C[C@H]21`, the INHIBITION is listed as 2.15%. Turning to `Cc1nc(N2CCCC2)nc2c1CCN(Cc1ccoc1)CC2`, the INHIBITION was determined as 8.03%.

In the case of `Cc1cccc(CN2C[C@@H]3COC[C@]3(CNC(=O)N3CCCC3)C2)n1`, the INHIBITION is given as 21%. In the case of `CCOC(C)c1noc(CN2CCNCC2)n1` (stereo unspecified) it was 31.2%; in that of `Cc1ncnc2c1CCN(C(=O)Cc1ccccn1)CC2`, 14.1%; in that of `CNc1ccnc(N2C[C@H]3CC[C@@H](C2)N(CCOC)C3=O)n1`, -144%. Take `CC(=O)NS(=O)(=O)c1ccc(F)cc1C(F)(F)F`: the INHIBITION was 35%.

Turning to `CC/N=c1\nc(NCC)nc2n1C(O)(Nc1cc(C)ccc1C)CS2` (stereo unspecified), the INHIBITION was found to be -21.3%. For the molecule `CC(=O)NCc1noc2c1CN(Cc1cnn(C)c1)CC2`, the INHIBITION was 46.7%. In the case of `c1cncc(C2COC3(CCN(Cc4cccs4)CC3)C2)c1` (stereo unspecified), the INHIBITION is recorded as 0.618%. For `O=C(Cc1csc(-c2ccccc2F)n1)NCc1cccc(C(=O)O)c1`, the INHIBITION was determined as 0.29%. Regarding `Cc1cc(C2CCC2)nc(N2CCN(Cc3nccn3C)CC2)n1`, the INHIBITION is recorded as 84.1%. Turning to `O=S(=O)(c1ccccc1)N1CCCN(CCCn2ccnc2)CC1`, the INHIBITION was determined as 37%.

`Cc1noc(C(C)C)c1C(=O)NCc1cccc(CN(C)C)c1`: the INHIBITION came out at 51.1%. In the case of `CC(C)NC(=O)C1CN(Cc2ccc(F)cc2)CC12CCOCC2` (stereo unspecified), the INHIBITION was determined as -15.7%. In the case of `COCCN1C[C@H]2[C@@H](C1)N(C(=O)CCc1ccccc1)CC[C@H]2OC`, the INHIBITION was -14.1%.

In the case of `CCN1CCN(C(=O)Cc2ccc(S(=O)(=O)C(F)F)cc2)CC1`, the INHIBITION came out at 55.9%. Take `COc1c(CNCc2ccc(CN(C)C)cc2)c(C)nn1C`: the INHIBITION is given as -15.8%. On to `c1ccc(COc2cccc(CNC3CCc4ncnn4C3)c2)cc1` (stereo unspecified), for which the INHIBITION is recorded as 33.6%. `COCCC1(CNC(=O)Nc2ccnc(C)c2)CCCC1`: the INHIBITION is recorded as 57.4%. As for `CCNC(=O)C1CCN(c2cc(-c3ccccc3F)nc3ccnn23)C1` (stereo unspecified), the INHIBITION came to 53.3%. With `CCN(CC(=O)NC)S(=O)(=O)c1cnc2c(c1)c(C)nn2C`, the INHIBITION was 12.7%. `CCn1cc2c(n1)CN(Cc1ccncc1)CC2COCC1CC1` (stereo unspecified): the INHIBITION is 40.9%.

`CCn1cc(-c2nn3c(C(F)(F)F)nnc3s2)cn1`: the INHIBITION was -11.4%. `Cc1ccc(S(=O)(=O)NC(=O)CCc2ccco2)cc1N(C)C`: the INHIBITION is recorded as -18.9%. With `CN(C)C[C@H]1OC[C@@H]2CCN(C(=O)c3ccc[nH]3)C[C@@H]21`, the INHIBITION is reported as 29.8%. With `COc1ccc2c(c1)OCC(CNC(=O)c1ccncc1)C2` (stereo unspecified), the INHIBITION is listed as 4.2%. In the case of `CN1CCc2nc(C3CCN(C(=O)CCC4CCCC4)CC3)ncc2C1`, the INHIBITION worked out at 85.9%.

With `FC(F)(F)C1CCc2nnc(CNCc3cccs3)n2C1` (stereo unspecified), the INHIBITION was 26%. In the case of `CS(=O)(=O)NCC1CCCN(Cc2ccc(F)c3cccnc23)C1` (stereo unspecified), the INHIBITION is reported as 18.5%. In the case of `Cc1nc(C)n(C2CCCN(C(=O)c3ccc(O)nc3)C2)n1` (stereo unspecified), the INHIBITION amounted to 16.1%. The value for `CC(NC(=O)N(C)Cc1ccncc1)c1nncn1C` (stereo unspecified) was 13.7%; that for `CN(C)CCn1ccnc1C1CCCN(c2cc(N)ncn2)C1` (stereo unspecified) was 28%; that for `Cc1ccc(Nc2nccc(C3CN(C(C)C)C3)n2)nc1` was 61.7%. On to `Cc1cccc(CN2CCN(c3ncnc4[nH]cnc34)CC2CCO)n1` (stereo unspecified), for which the INHIBITION is given as 47.2%. Turning to `CCc1ocnc1C(=O)N1CCOC(CCCC(C)C)C1` (stereo unspecified), the INHIBITION is 12.8%. Take `Cc1nn(-c2ccccc2)cc1C(=O)N1CCCC(n2cccn2)C1` (stereo unspecified): the INHIBITION was 66.4%.

In the case of `O=C(c1cccs1)N1CCCC(c2cc(C(F)F)n3ncnc3n2)C1` (stereo unspecified), the INHIBITION turned out to be 40%.

For `CCCc1cc(C(=O)N2C[C@H]3CC=C(C)C[C@H]3C2)ccn1`, the INHIBITION came out at 6.66%. Turning to `Cc1cccc(NC2CCN(C(=O)Nc3ccc(F)cc3C)CC2)n1`, the INHIBITION was -0.113%. As for `CN(C)C(=O)c1ccc(-c2cccc3c2CCNC3)cc1`, the INHIBITION is listed as 33.9%.

Turning to `Cc1cc(N2CCCC(O)(CN(C)C(=O)CCN)C2)c2cnccc2n1` (stereo unspecified), the INHIBITION was -6.88%.

Regarding `CC(NC(=O)CCOc1cccc(F)c1)c1nnc2n1CCC2` (stereo unspecified), the INHIBITION is given as 33.7%. The value for `c1cncc(OCc2noc3c2CN(Cc2ccoc2)CC3)c1` was -3.95%.

With `CN(Cc1ccco1)C(=O)CN1CCCC1Cn1cncn1` (stereo unspecified), the INHIBITION is -4.16%. As to `CS(=O)(=O)CCCN(CCCO)C1CCc2ccccc21` (stereo unspecified), the INHIBITION is reported as 21.7%. Regarding `CCCc1n[nH]c(C2CN(C(=O)CCn3nc(C)cc3C)CCO2)n1` (stereo unspecified), the INHIBITION came out at 34.6%.

With `COc1ccc2c(c1)CCCN2C(=O)NC1CCCCNC1=O` (stereo unspecified), the INHIBITION worked out at 44.3%. As to `CS(=O)(=O)NCC1CCCN(C(=O)CCCc2ccccc2)C1` (stereo unspecified), the INHIBITION is -0.18%. Consider `CN(C)S(=O)(=O)N1CCN(C(=O)OC(C)(C)C)CC12CCCCC2`, for which the INHIBITION is recorded as 27.5%.
